Measurements taken from ChEMBL document CHEMBL4513146, “CO-ADD screening of Karazin Kharkiv National University (Ukraine) compounds”.
Measured potencies and affinities stand elsewhere.

Key:
Staphylococcus aureus = settings: Concentration 32 ug.mL-1;; ASSAY_TEST Inhibition of Bacterial Growth; detection method Absorption (OD600); MEDIA CAMHB; plate type 384well; NBS; CORNING #3640; time 18 hr
Escherichia coli = settings: Concentration 32 ug.mL-1;; ASSAY_TEST Inhibition of Bacterial Growth; detection method Absorption (OD600); MEDIA CAMHB; plate type 384well; NBS; CORNING #3640; time 18 hr

SMILES	Inhibition (Staphylococcus aureus) [%]	Inhibition (Escherichia coli) [%]
Cc1cc(C)cc(Oc2nc3ccccc3n3c(=O)n(CC(=O)Nc4ccc5c(c4)OCO5)nc23)c1	0.02	-5.83
C=Cc1ccc(CN(c2ccc(C(C)C)cc2)S(=O)(=O)c2cccn3cnnc23)cc1	7.94	0.1
CSc1ccc(CNC(=O)CCc2nnc3c(N4CCCCC4)nc4ccccc4n23)cc1	14.53	2
COc1cccc(-n2ccn3c(SCC(=O)c4c(C)[nH]c5ccccc45)nnc3c2=O)c1	10.32	-7.21
COc1cccc(-n2ccn3c(SCC(=O)Nc4cc(Cl)ccc4OC)nnc3c2=O)c1	8.75	-1.77
CCOC(=O)c1ccc(NC(=O)Cn2nc3c4cc(-c5ccc(Cl)cc5)nn4ccn3c2=O)cc1	1.13	-5.39
CCCN(C)c1nccn2c(=O)n(CC(=O)Nc3ccc(Br)cc3)nc12	8.04	-5.88
Cc1cc(C)c(NC(=O)Cn2nc3c(Sc4ccccc4)nccn3c2=O)c(C)c1	5.4	-7.73
COc1ccc(Cl)cc1NC(=O)CSc1nc2ccccc2n2c(C(C)C)nnc12	-6.36	-1.47
CCCc1nnc2c(=O)n(CC(=O)Nc3ccc(C#N)cc3)c3ccccc3n12	8.01	-1.86
COc1cccc(-n2ccn3c(SCC(=O)c4ccc(OC)c(OC)c4)nnc3c2=O)c1	10.14	2.93
Cc1ccc(-c2ccc3nnc(CCC(=O)NCc4ccc(Br)cc4)n3n2)cc1	14.28	0.41
Cc1cc2nn(CC(=O)Nc3cccc(C)c3C)c(=O)n2c(Nc2ccc(C)c(F)c2)n1	9.25	-3.18
COc1ccccc1-n1ccn2c(SCC(=O)Nc3ccc(C)cc3Cl)nnc2c1=O	8.71	-9.42
CCCc1nnc2c(=O)n(CC(=O)Nc3cccc(C(C)=O)c3)c3ccccc3n12	2.4	-14.35
COc1cccc(-n2ccn3c(SCC(=O)Nc4ccc(C(C)C)cc4)nnc3c2=O)c1	0.38	-24.97
COc1cccc(-c2nc(CSc3nc4ccccc4n4c(C(C)C)nnc34)c(C)o2)c1OC	5.27	-1.56
Cc1ccc(C)c(Cn2nc3n(CC(C)C)c(=O)c4sccc4n3c2=O)c1	12.61	1.72
Cc1ccc(Oc2nccn3c(=O)n(CC(=O)NCCC4=CCCCC4)nc23)cc1	4.93	-4.1
COc1ccc(CNC(=O)Cn2nc3c4cc(-c5ccc(C)c(C)c5)nn4ccn3c2=O)cc1	6.21	2.95
O=C(Cn1nc2c(N3CCOCC3)nccn2c1=O)Nc1cc(C(F)(F)F)ccc1Cl	6.98	4.52
Cc1cc(Nc2ccc(F)cc2)nc2nn(Cc3cccc(C#N)c3)c(=O)n12	-3.76	-11.43
O=C(Cn1nc2c(N3CCOCC3)nccn2c1=O)Nc1cccc(C(F)(F)F)c1	4.69	-2.32
Cc1ccc(NC(=O)Cn2c(=O)c3nnc(C)n3c3ccccc32)cc1C	17.12	0.02

SMILES	Inhibition (Staphylococcus aureus) [%]	Inhibition (Escherichia coli) [%]
CCc1nnc2ccc(S(=O)(=O)N(Cc3cccc(OC)c3)c3ccc(F)cc3)cn12	-0.44	-12.34
O=C(Cn1nc2ccc(-c3ccc(Cl)cc3)nn2c1=O)N1CCN(c2ccc(F)cc2)CC1	4.1	-5.18
CCN(C(=O)CSc1nnc2c3cc(-c4ccc(OC)cc4)nn3ccn12)c1ccccc1	5.44	-0.03
CCOC(=O)c1ccccc1NC(=O)Cn1nc2c(Sc3ccccc3)nccn2c1=O	8.61	-3.65
COc1cccc(-n2ccn3c(SCC(=O)c4cc(C)ccc4C)nnc3c2=O)c1	11.66	-1.7
Cc1ccc(NC(=O)Cn2c(=O)c3nnc(C(C)C)n3c3ccccc32)c(C)c1	15.48	8.06
Cc1cccc(NC(=O)Cn2nc3ccc(SC(C)(C)C)nn3c2=O)c1	3.72	-1.06
CCCNC(=O)Cn1nc2n(Cc3cccs3)c(=O)c3sccc3n2c1=O	6.83	-4.01
CCOc1ccc(-n2ccn3c(SCC(=O)Nc4cc(Cl)ccc4OC)nnc3c2=O)cc1	6.02	1.04
O=C(Cn1nc2c(SC3CCCCC3)nccn2c1=O)N1CCN(c2ccc(F)cc2)CC1	8.31	-3.97
CC(C)c1ccc(NC(=O)Cn2nc3ccc(SCc4ccc(Cl)cc4)nn3c2=O)cc1	4.11	-6.33
COC(=O)c1ccc(NC(=O)CSc2nnc3ccc(C(=O)Nc4cccc(F)c4)cn23)cc1	19.46	-0.45
COc1ccc(-c2cc3c4nn(CC(=O)Nc5ccc(OC)c(Cl)c5)c(=O)n4ccn3n2)cc1	-2.49	-6.71
Cc1nnc2ccc(S(=O)(=O)N(Cc3cccc(F)c3)c3ccc(F)c(F)c3)cn12	0.15	-12.6
CC(C)Cn1c(=O)c2sccc2n2c(=O)n(Cc3ccc(Br)cc3)nc12	2.7	-6.62
COc1cccc(Oc2nccn3c(=O)n(CC(=O)Nc4cc(F)ccc4F)nc23)c1	10.86	-7.76
CCCCN(CC)c1ccc2nnc(CCc3nc(-c4ccc(OCc5ccccc5)cc4)no3)n2n1	4.18	-2.08
CC(C)c1nnc2c(=O)n(CC(=O)Nc3ccc4c(c3)OCO4)c3ccccc3n12	-1.02	-3.49
CCc1ccc(N(Cc2ccc(C)cc2)S(=O)(=O)c2cccn3c(C)nnc23)cc1	16.56	0.51
Cc1cccc(NC(=O)Cn2nc3c(SCc4ccc(Cl)cc4)nccn3c2=O)c1C	13.84	-3.65
CCOC(=O)N1CCN(C(=O)CCc2nnc3c4cc(-c5ccccc5)nn4ccn23)CC1	4.14	-0.18
COC(=O)c1ccc(NC(=O)Cn2nc3ccc(Sc4ccc(C)cc4)nn3c2=O)cc1	10.91	-1.06
Cc1c(Cl)cccc1NC(=O)Cn1nc2c(N3CCOCC3)nc3ccccc3n2c1=O	6.58	-0.44
CCC(Sc1nnc2c(=O)n(-c3ccccc3)ccn12)C(=O)Nc1cc(F)ccc1F (configuration not stated)	6.45	-6.05

SMILES	Inhibition (Staphylococcus aureus) [%]	Inhibition (Escherichia coli) [%]
CCCN(C)c1nccn2c(=O)n(CC(=O)Nc3cccc(Cl)c3F)nc12	4.66	0.13
CC(C)Cn1c(=O)c2sccc2n2c(=O)n(CC(=O)N(C)c3ccccc3)nc12	4.88	-0.39
COc1ccc(NC(=O)Cn2nc3c(SCc4ccc(Cl)cc4)nccn3c2=O)cc1OC	6.14	-6.36
CCC(Sc1nnc2c(=O)n(-c3ccc(C)c(C)c3)ccn12)C(=O)Nc1cc(OC)ccc1OC (configuration not stated)	-17.77	-11.35
Cc1ccc(NC(=O)c2ccc3nnc(SCC(=O)Nc4ccc(Br)cc4)n3c2)cc1	-2.55	-1.72
COc1ccc(NC(=O)Cn2nc3nc(Nc4ccc(F)cc4)ccn3c2=O)cc1F	-2.83	-10.06
CCCN(C)c1nccn2c(=O)n(CC(=O)Nc3ccc(OC)c(Cl)c3)nc12	16.13	-1.22
CCOc1ccc(-n2ccn3c(SCC(=O)Nc4ccc(F)cc4F)nnc3c2=O)cc1	5.96	2.93
CCC(C)NC(=O)Cn1nc2ccc(SCc3ccc(Cl)cc3)nn2c1=O (configuration not stated)	7.31	-1.43
O=C(Cn1nc2ccc(SCc3ccc(Cl)cc3)nn2c1=O)Nc1ccc(F)c(F)c1	-1.34	-2.62
CCCCOc1ccc(-c2cc3c4nnc(SCC(=O)Nc5ccc(Cl)cc5)n4ccn3n2)cc1	6.59	-0.55
Cc1cccc(-c2nc(CSc3nc4ccccc4n4c(C(C)C)nnc34)c(C)o2)c1	9.08	2.13
Cc1nnc2ccc(S(=O)(=O)N(Cc3ccccc3Cl)c3cccc(F)c3)cn12	-1.06	-5.9
Cc1ccc(NC(=O)Cn2nc3c(SC4CCCCC4)nccn3c2=O)c(Br)c1	0.51	-5.93
CCc1ccccc1Sc1nccn2c(=O)n(CC(=O)Nc3cccc(C)c3)nc12	2.29	-6.79
O=C(Cn1nc2c(=O)n(-c3ccc(Br)cc3)ccn2c1=O)Nc1cc(F)ccc1F	4.89	0.34
CSc1cccc(NC(=O)Cn2nc3ccc(SC4CCCCC4)nn3c2=O)c1	-9.19	-2.76
CSc1ccc(CNC(=O)Cn2nc3c(Oc4ccc(C)cc4)nccn3c2=O)cc1	-14.59	-5.13
COc1ccc(NC(=O)Cn2nc3c(Oc4ccc(C)cc4)nccn3c2=O)cc1Cl	-1.59	-3.22
CC(C)NC(=O)Cn1nc2n(Cc3ccco3)c(=O)c3sccc3n2c1=O	9.36	3.27
CC(C)(C)OC(=O)N1CCC(NC(=O)CCc2nnc3ccc(-c4ccccc4)nn23)CC1	1.31	-5.19
Cc1ccc(CNC(=O)CSc2nnc3c(=O)n(-c4ccccc4)ccn23)cc1	12.76	0.71
Cc1cc2nn(CC(=O)Nc3cccc(C)c3C)c(=O)n2c(Nc2ccc(F)c(C)c2)n1	2.54	-7.8
